In PubChem BioAssay one finds inhibition data, which are given here for 40 compounds.

Each structure is given as a SMILES string. A number with no mark means an inactive call. Calls of active or inactive are those of the source.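 The calls were made as follows, unless noted: active = mean inhibition above 46.68%, the untreated control wells mean plus 3 SD; inactive = the rest.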

In one assay the target is Nuclear receptor coactivator 1 (Homo sapiens) (UniProt Q15788). Description: NCOA1 GAL4-fusion reporter inhibition – cell-based, luminescence, quadruplicate, confirmation (AID 588820).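 Also: 0% = DMSO wells and 100% = gossypol 36 µM treated wells.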 The settings on record: HEK293 GAL4-SRC1 luciferase reporter, at 3.6 µM, stronger effect = higher value.
Sequence of Nuclear receptor coactivator 1 (Homo sapiens) (Q15788 whole entry, looked up, the tested form may be a part): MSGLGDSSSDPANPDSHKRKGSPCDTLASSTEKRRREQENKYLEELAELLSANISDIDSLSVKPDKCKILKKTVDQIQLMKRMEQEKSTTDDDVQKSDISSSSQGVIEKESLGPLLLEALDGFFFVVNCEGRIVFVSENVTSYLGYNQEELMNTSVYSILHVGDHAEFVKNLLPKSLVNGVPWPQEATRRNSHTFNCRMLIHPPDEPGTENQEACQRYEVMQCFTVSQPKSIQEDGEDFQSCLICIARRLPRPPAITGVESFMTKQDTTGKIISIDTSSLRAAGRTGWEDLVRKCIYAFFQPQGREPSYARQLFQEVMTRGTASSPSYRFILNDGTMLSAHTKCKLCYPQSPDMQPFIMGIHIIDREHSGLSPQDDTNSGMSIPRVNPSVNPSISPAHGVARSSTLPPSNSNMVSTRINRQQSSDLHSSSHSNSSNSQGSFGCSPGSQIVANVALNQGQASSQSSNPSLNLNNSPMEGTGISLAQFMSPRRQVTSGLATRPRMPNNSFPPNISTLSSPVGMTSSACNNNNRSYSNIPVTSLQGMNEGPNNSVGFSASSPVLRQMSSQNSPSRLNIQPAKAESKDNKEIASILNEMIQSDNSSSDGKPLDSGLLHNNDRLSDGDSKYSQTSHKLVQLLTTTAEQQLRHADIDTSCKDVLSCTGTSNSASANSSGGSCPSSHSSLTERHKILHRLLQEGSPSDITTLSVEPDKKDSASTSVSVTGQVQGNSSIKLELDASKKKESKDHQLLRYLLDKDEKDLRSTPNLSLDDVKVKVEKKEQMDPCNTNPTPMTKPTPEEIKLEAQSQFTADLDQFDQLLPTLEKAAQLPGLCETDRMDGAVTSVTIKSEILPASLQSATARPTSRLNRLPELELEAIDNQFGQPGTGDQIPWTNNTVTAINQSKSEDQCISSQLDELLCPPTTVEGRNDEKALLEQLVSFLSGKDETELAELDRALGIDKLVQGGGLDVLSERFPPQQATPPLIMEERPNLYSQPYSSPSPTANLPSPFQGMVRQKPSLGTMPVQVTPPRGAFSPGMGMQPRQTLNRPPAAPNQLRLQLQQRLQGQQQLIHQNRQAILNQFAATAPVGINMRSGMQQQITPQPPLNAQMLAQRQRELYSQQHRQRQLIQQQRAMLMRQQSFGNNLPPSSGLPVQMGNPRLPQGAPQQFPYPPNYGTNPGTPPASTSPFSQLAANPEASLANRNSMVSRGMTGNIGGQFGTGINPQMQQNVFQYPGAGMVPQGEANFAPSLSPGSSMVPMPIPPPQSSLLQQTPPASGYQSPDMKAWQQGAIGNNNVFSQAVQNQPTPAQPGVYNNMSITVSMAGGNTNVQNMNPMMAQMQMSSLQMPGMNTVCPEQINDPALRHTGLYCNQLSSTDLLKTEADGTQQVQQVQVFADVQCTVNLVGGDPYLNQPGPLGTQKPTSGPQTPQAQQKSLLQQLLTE
In the case of `CN(C)CCN1C(=O)c2cccc3cc([N+](=O)[O-])cc(c23)C1=O`, the inhibition is -146%.

For `CC(C)C(=O)NC(c1ccc(Cl)cc1Cl)c1ccc2cccnc2c1O` (stereo not given), the inhibition is 6.86%.

`Brc1ccc2c(c1)-c1ccccc1C1=NCCN12`: the inhibition is -49.1%.

As to `Cc1cc(C)c(CN2CCN(C(=O)Cn3cnc4c(NCc5ccccc5)ncnc43)CC2)c(C)c1`, the inhibition was -9.2%.

Take `Cc1ccc2occ(/C=N/NC(=O)c3ccccc3O)c(=O)c2c1`: the inhibition was 5.51%.

In the case of `CCN(CC)C1=CC(=[N+]2CCCC2)CC(C)(C)C1`, the inhibition is -5.15%.

With `Cc1ccc(S(=O)(=O)/N=C(\CCl)N2CCOCC2)cc1`, the inhibition is -32.5%.

Regarding `Cc1cc2[nH]c3c(c[n+](C)c4ccccc34)c2cc1C`, the inhibition is 20.9%.

With `Cc1ccc(Oc2ccc(OCC(=O)Nc3ccncc3)cc2)cc1`, the inhibition is -33.1%.

Take `CCN(CC)CCn1nc2c3c(cccc3c1=O)-c1ccccc1-2`: the inhibition was 28.6%.

On to `Clc1ccc(-c2nnc(CSc3nnc(-c4cccs4)n3Cc3ccccc3)o2)cc1`, for which the inhibition is -0.02%.

Regarding `O=C(NCc1ccccc1)c1cccc(NC(=O)c2ccccc2)c1`, the inhibition is -0.73%.

Consider `Cc1sc2ncnc(NCC3COc4ccccc4O3)c2c1C` (stereo not given), for which the inhibition was -48.1%.

Turning to `Cc1ccc(/C=C2/CNC/C(=C/c3ccc(C)cc3)C2=O)cc1`, the inhibition is -19.2%.

With `CCN(CC)S(=O)(=O)c1cc(NC(=O)CNc2cccc(S(=O)(=O)N3CCCC3)c2)ccc1C`, the inhibition was -4.32%.

On to `O=C(CSc1nnc(Cn2nnc3ccccc32)o1)N(Cc1ccc(F)cc1)c1ccccc1`, for which the inhibition is -0.43%.

Turning to `Cc1cccc(-n2ncc3c2CCCC3NC(=O)c2ccncc2)c1C` (stereo not given), the inhibition is -10.4%.

On to `CC(=O)Nc1ccc(Nc2c3ccccc3nc3ccccc23)cc1`, for which the inhibition is 22.8%.

As for `Cc1nc2ccc(NC(=O)c3cc(S(=O)(=O)N(C)c4ccccc4)ccc3Cl)cc2s1`, the inhibition was -5.16%.

With `O=C(Nc1nonc1NC(=O)c1cccs1)c1cccs1`, the inhibition was -7.76%.

For `CCCCCCCCNc1ncnc2ccccc12`, the inhibition was -40.4%.

On to `CN(C(=O)c1cccc(NC(=O)Cc2ccc(NC(=O)C3CCCN(C(=O)CCc4ccccc4)C3)cc2)c1)C1CCCCC1` (stereo not given), for which the inhibition is 6.53%.

Turning to `COc1ccc(CC(=O)Nc2cccc(S(=O)(=O)N3CCCCCC3)c2)cc1OC`, the inhibition was -18.9%.

On to `CCc1c(C)nc2ncnn2c1NCCc1ccc(OC)cc1`, for which the inhibition was -21.1%.

In the case of `CN(C)c1ccc(Sc2ccc3nc(N)nc(N)c3c2)cc1`, the inhibition is 14.5%.

As to `CC(=O)Nc1ccccc1OCC(=O)c1cc(C)n(Cc2cccs2)c1C`, the inhibition is -59.8%.

With `O=C1c2cccc3cc([N+](=O)[O-])cc(c23)C(=O)N1CCN1CCCC1`, the inhibition is -86.9%.

Consider `Cc1cccc(-n2c(CNC(=O)c3ccccc3)nnc2SCC(=O)Nc2nccs2)c1`, for which the inhibition is -8.14%.

In the case of `NS(=O)(=O)c1ccc(N=Nc2c(O)[nH]c3ccc(Br)cc23)cc1`, the inhibition is 8.56%.

Take `COc1cc2c(oc(=O)c3cc(C)cc(OC)c32)c2c(C3OC(C)C(O)C(C)(O)C3O)ccc(O)c12` (stereo not given): the inhibition is -62.6%.

Consider `CC1(C)CC(N2CCCC2)=CC(=[N+]2CCCC2)C1`, for which the inhibition is 2.13%.

On to `CCOC(=O)c1cc(C#N)c(N2CCN(C(=O)c3cccc(C(F)(F)F)c3)CC2)nc1C(F)(F)F`, for which the inhibition was 15.6%.

Regarding `COc1cccc2c1C(=O)c1c(O)c3c(c(O)c1C2=O)C[C@@](O)(C(=O)CO)C[C@@H]3OC1CC(N)C(O)C(C)O1` (stereo not given in full), the inhibition was -127%.

Consider `CN(C)CCNc1ccc2ncn3c4ccc(O)cc4c(=O)c1c23`, for which the inhibition is 23.2%.

Consider `CCN(CC(=O)Nc1ccc(NC(C)=O)cc1)C(=O)C1(c2ccc(Cl)cc2)CCC1`, for which the inhibition is 16.1%.

In the case of `COc1cccc2c1C(=O)c1c(O)c3c(c(O)c1C2=O)CC(O)(C(C)=O)CC3OC1CC(O)C(O)C(C)O1` (stereo not given), the inhibition was -3.87%.

Regarding `Cc1ccc(C#CC[N+]2(CC#Cc3ccc(C)cc3)CCCCC2)cc1`, the inhibition is 32.6%.

For `O=C(N/N=C/c1ccc(O)cc1)c1ccc(COc2cc(Cl)ccc2Cl)o1`, the inhibition was -2.22%.

For the compound `CCCCn1c2c(c(=N)c3c1CCC3)CCC2`, the inhibition was 4.17%.

As for `Cc1c(C(C)C)c(=O)n(-c2ccc(S(=O)(=O)NCc3ccccc3)cc2)n1C`, the inhibition was -18.5%.

Test system in a further assay: not listed separately
Description: repression of VP16-driven luciferase reporter – cell-based, luminescence, high throughput, counter-screen for SRC1 inhibitor project (AID 588824; in the data active = inhibition above about 25%). The settings on record: cell-based VP16 transactivation luciferase luminescence; at 3.6 µM; stronger effect = higher value. For orientation: In a reporter assay the amount or activity of a reporter protein is the signal.
Turning to `CN(C)CCN1C(=O)c2cccc3cc([N+](=O)[O-])cc(c23)C1=O`, the inhibition was 47.5% (active).

In the case of `CC(C)C(=O)NC(c1ccc(Cl)cc1Cl)c1ccc2cccnc2c1O` (stereo not given), the inhibition is 16.8%.

Consider `Brc1ccc2c(c1)-c1ccccc1C1=NCCN12`, for which the inhibition was 40.9% (active).

On to `Cc1cc(C)c(CN2CCN(C(=O)Cn3cnc4c(NCc5ccccc5)ncnc43)CC2)c(C)c1`, for which the inhibition is 43.4% (active).

As to `Cc1ccc2occ(/C=N/NC(=O)c3ccccc3O)c(=O)c2c1`, the inhibition was 13.2%.

For the compound `CCN(CC)C1=CC(=[N+]2CCCC2)CC(C)(C)C1`, the inhibition was 22.7%.

As for `Cc1ccc(S(=O)(=O)/N=C(\CCl)N2CCOCC2)cc1`, the inhibition was -30.7%.

Regarding `Cc1cc2[nH]c3c(c[n+](C)c4ccccc34)c2cc1C`, the inhibition is 47.8% (active).

Regarding `Cc1ccc(Oc2ccc(OCC(=O)Nc3ccncc3)cc2)cc1`, the inhibition is 41.3% (active).

Turning to `CCN(CC)CCn1nc2c3c(cccc3c1=O)-c1ccccc1-2`, the inhibition is 54.7% (active).

`Clc1ccc(-c2nnc(CSc3nnc(-c4cccs4)n3Cc3ccccc3)o2)cc1`: the inhibition is 30.5% (active).

Turning to `O=C(NCc1ccccc1)c1cccc(NC(=O)c2ccccc2)c1`, the inhibition was 39.8% (active).

Regarding `Cc1sc2ncnc(NCC3COc4ccccc4O3)c2c1C` (stereo not given), the inhibition was 26.2% (active).

For the compound `Cc1ccc(/C=C2/CNC/C(=C/c3ccc(C)cc3)C2=O)cc1`, the inhibition was 43.8% (active).

Turning to `CCN(CC)S(=O)(=O)c1cc(NC(=O)CNc2cccc(S(=O)(=O)N3CCCC3)c2)ccc1C`, the inhibition is 32.8% (active).

On to `O=C(CSc1nnc(Cn2nnc3ccccc32)o1)N(Cc1ccc(F)cc1)c1ccccc1`, for which the inhibition was 38.8% (active).

For the compound `Cc1cccc(-n2ncc3c2CCCC3NC(=O)c2ccncc2)c1C` (stereo not given), the inhibition was 26.6% (active).

For the compound `CC(=O)Nc1ccc(Nc2c3ccccc3nc3ccccc23)cc1`, the inhibition is 39.4% (active).

Consider `Cc1nc2ccc(NC(=O)c3cc(S(=O)(=O)N(C)c4ccccc4)ccc3Cl)cc2s1`, for which the inhibition was 33.7% (active).

With `O=C(Nc1nonc1NC(=O)c1cccs1)c1cccs1`, the inhibition is 21.9%.

For the compound `CCCCCCCCNc1ncnc2ccccc12`, the inhibition is 29.4% (active).

Regarding `CN(C(=O)c1cccc(NC(=O)Cc2ccc(NC(=O)C3CCCN(C(=O)CCc4ccccc4)C3)cc2)c1)C1CCCCC1` (stereo not given), the inhibition was 28% (active).

As to `COc1ccc(CC(=O)Nc2cccc(S(=O)(=O)N3CCCCCC3)c2)cc1OC`, the inhibition is 33% (active).

For `CCc1c(C)nc2ncnn2c1NCCc1ccc(OC)cc1`, the inhibition is 28.3% (active).

Turning to `CN(C)c1ccc(Sc2ccc3nc(N)nc(N)c3c2)cc1`, the inhibition was 27.5% (active).

In the case of `CC(=O)Nc1ccccc1OCC(=O)c1cc(C)n(Cc2cccs2)c1C`, the inhibition is 39.3% (active).

Regarding `O=C1c2cccc3cc([N+](=O)[O-])cc(c23)C(=O)N1CCN1CCCC1`, the inhibition was 42.6% (active).

Turning to `Cc1cccc(-n2c(CNC(=O)c3ccccc3)nnc2SCC(=O)Nc2nccs2)c1`, the inhibition was 4.71%.

As to `NS(=O)(=O)c1ccc(N=Nc2c(O)[nH]c3ccc(Br)cc23)cc1`, the inhibition was 5.38%.

For `COc1cc2c(oc(=O)c3cc(C)cc(OC)c32)c2c(C3OC(C)C(O)C(C)(O)C3O)ccc(O)c12` (stereo not given), the inhibition was 64.9% (active).

Regarding `CC1(C)CC(N2CCCC2)=CC(=[N+]2CCCC2)C1`, the inhibition was 23.9%.

For the compound `CCOC(=O)c1cc(C#N)c(N2CCN(C(=O)c3cccc(C(F)(F)F)c3)CC2)nc1C(F)(F)F`, the inhibition was 29.2% (active).

Turning to `COc1cccc2c1C(=O)c1c(O)c3c(c(O)c1C2=O)C[C@@](O)(C(=O)CO)C[C@@H]3OC1CC(N)C(O)C(C)O1` (stereo not given in full), the inhibition was 71.4% (active).

As to `CN(C)CCNc1ccc2ncn3c4ccc(O)cc4c(=O)c1c23`, the inhibition was 52.9% (active).

With `CCN(CC(=O)Nc1ccc(NC(C)=O)cc1)C(=O)C1(c2ccc(Cl)cc2)CCC1`, the inhibition is 9.61%.

Regarding `COc1cccc2c1C(=O)c1c(O)c3c(c(O)c1C2=O)CC(O)(C(C)=O)CC3OC1CC(O)C(O)C(C)O1` (stereo not given), the inhibition is 16.4%.

In the case of `Cc1ccc(C#CC[N+]2(CC#Cc3ccc(C)cc3)CCCCC2)cc1`, the inhibition is 36.3% (active).

For `O=C(N/N=C/c1ccc(O)cc1)c1ccc(COc2cc(Cl)ccc2Cl)o1`, the inhibition is 30.3% (active).

Regarding `CCCCn1c2c(c(=N)c3c1CCC3)CCC2`, the inhibition is 33.1% (active).

For `Cc1c(C(C)C)c(=O)n(-c2ccc(S(=O)(=O)NCc3ccccc3)cc2)n1C`, the inhibition is 30.9% (active).

The inhibition is the relative decrease from the control value, in per cent.
